Bioassay records from PubChem BioAssay.
ARNT TACC3 PPI = disruptors of ARNT/TACC3 protein interaction, primary screen, biochemical, AlphaScreen, single concentration; Transforming acidic coiled-coil-containing protein 3 (Homo sapiens), Q9Y6A5; AlphaScreen His-ARNT PAS-B/GST-TACC3 binding, luminescence; TACC3 fragment carries E629A point mutation; inhibition, % at 9.99 µM; actives 0.66% (n = 390,000);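 active means mean inhibition of replicates at least 50% and at least half of replicates each reaching 50%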;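 further: 0% = complete ARNT plus TACC3 wells and 100% = ARNT alone without TACC3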
A1 inh = caspase 3/7 activation in MEF A1-2A-BIM cells, primary screen, A1 inhibitor project, cell-based, luminescence, HTS; Caspase-Glo 3/7 luminescence, 3 h; percent of clofoctol response, vehicle zero; actives 0.066% (n = 330,000); AID 2462, 2010; caspase activation, % (test concentration not listed);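 active means over half of replicate activation scores above 10%, or exactly half above 10 with the replicate mean above 10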
aDG glyco up = activators of alpha-DG glycosylation, primary screen, uHTS, Pro5-aDG cells, AlphaScreen. alpha-DG glycosylation AlphaScreen (IIH6); 0% Pro5, 100% B10-LARGE cell signal. activation, % at 10 µM. actives 0.22% (n = 360,000);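 active means activation of at least 8% versus controls, or a plate z-score of at least 8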;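 further: Pro5 are CHO cells carrying HIG-tagged alpha-DG that lacks glycosylation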
AI-2 QS mod = Vibrio harveyi AI-2 quorum sensing modulators, primary screen, JMH597 strain, luminescence/OD600 ratio; Vibrio harveyi JMH597 AI-2 luminescence/OD600 ratio, 9 h; stronger effect = lower value; strain lacks LuxN and CqsS sensors; 0 = neutral-control median; activity change, % at 7.5 µM; actives 0.4% (n = 300,000); in the data active means activity change below about -75%, passing the limit was not always enough;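 further: luminescence divided by OD600 gain over 9 h not by final OD600 alone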
Mot1-301 SUMO = yeast Mot1-301 growth rescue at high temperature, primary screen, SUMOylation pathway inhibitor project, S. cerevisiae, ATP luminescence, 38.5C | S. cerevisiae Mot1-301 growth rescue; percent above DMSO median, 100 means doubled | growth rescue, % at 18.8 µM | actives 1% (n = 320,000);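 active means every valid replicate shows activation above 250% relative to neutral control wells; inactive means the rest, any valid replicate at or below 250%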;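 further: OY570 slx delta 5 strain wells were the positive control but not used for scaling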
Mot1 SUMO dose = growth restoration of Mot1-301 yeast on galactose, dose response, SUMO pathway inhibitor project, whole organism, S. cerevisiae, ATP luminescence, cherry-picked samples; shares compounds with Mot1-301 SUMO; S. cerevisiae Mot1-301 galactose growth, 24 h; -100 = growth of slx-deleted rescue strain; growth activity, percent, % at 42 µM; 2,300 tested, under 10 active; AID 493004, 2010;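 active means Signal drops as the depositor expects, and the fitted half-maximal dose is no more than ten times the top valid tested dose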;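 further: more negative values mean stronger growth rescue toward the control strain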
ARNT Alpha ctr = AlphaScreen signal interference compounds, dose response, artefact control for ARNT-TACC3 interaction inhibitor project, biochemical, luminescence, cherry-pick. shares compounds with ARNT TACC3 PPI. His-ARNT PASB-GST AlphaScreen artifact counter-screen. AC50, µM (highest dose often 68 µM), for the others: at the top dose activity change, negative = signal decrease. actives 50% (n = 1,200). AID 651705, 2012;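 active means every separate test run was called active for a drop in luminescence, with AC50 within twice the top valid dose, actives reach about 71 µM in these data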
aDG conf = alpha-DG glycosylation enhancers, retest, confirmation, single concentration, Pro5-aDG cells; IIH6 AlphaLISA; scaled to LARGE-overexpressing B10 cells as 100%; shares compounds with aDG glyco up; actives 17% (n = 600); activation, % at 10 µM (by protocol);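 active means activation of at least 7% in one or more replicates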;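 further: cells exposed to compound for two days before detection; 0% = DMSO-treated Pro5 cells and 100% = DMSO-treated B10-LARGE cells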
* hit, by the source's call; i = inactive; ? = inconclusive; nt = no result shown; + = active, no number; [ ] = another dose, or the depositor's remark. Rows were chosen to be rich in hits. Some 1.8% of all compounds tested hit in one or more screens of this group.

SMILES	ARNT TACC3 PPI	A1 inh	aDG glyco up	AI-2 QS mod	Mot1-301 SUMO	ARNT Alpha ctr	others
COc1ccc(S(=O)(=O)Nc2ccc3c(c2)C(=O)N([C@@H](C)CO)C[C@@H](C)[C@@H](CN(C)Cc2ccncc2)OCCCC[C@H](C)O3)cc1	-17.8	nt	nt	nt	nt	nt
COCc1nnc(NC(=O)c2ccc(S(=O)(=O)N3CCCc4ccccc43)cc2)o1	nt	-0.8	0.3	37.4	-4.3	nt
O=C(COC(=O)c1ccc([N+](=O)[O-])s1)NCc1ccccc1	26.4*	-0.4	0.3	23.4	-3.1	-2.6%
COc1ccc2cc1Oc1ccc(cc1)C[C@H]1c3cc(c(OC)cc3CCN1C)Oc1c(OC)c(OC)cc3c1[C@@H](C2)N(C)CC3	30.1*	-0.7	0.1	nt	10.1	-21.3%
O=C(CN1CCCCCCC1)N/N=C/c1ccc(F)c(F)c1	54.5*	1.2	0.1	23.3	0.4	-5.4%
COc1ccc(-c2nc(C#N)c(N3CCCCC3)o2)cc1	53.7*	-0.4	-0.1	9.7	8.6	70.9µM*
CC(=O)N1CN(Cc2ccccn2)Cc2c1sc1c2CCCC1	71.2*	0.4	-0.5	-7.6	-13.6	-15.1%
C[C@@H]1CN([C@@H](C)CO)C(=O)Cc2cc(NC(=O)CCCCCC(=O)Nc3ccccc3N)ccc2O[C@@H]1CN(C)Cc1ccc2c(c1)OCO2	-2.7	nt	nt	nt	nt	nt
CC1(C)Cc2c(C#N)c(N)n(-c3ccccc3)c(=S)c2CO1	5.9	0.1	-0.1	14.1	-5.5	nt
CCN1CCN(c2sc(S(=O)(=O)CC)nc2S(=O)(=O)c2ccc(Cl)cc2)CC1	nt	nt	-0.1	nt	nt	nt
CCCNC(=O)Nc1ccc2c(c1)OC[C@@H](C)N(C(=O)c1ccccc1F)C[C@H](C)[C@H](OC)CN(C)C2=O	-9.7	nt	nt	nt	nt	nt
O=C(O)c1cc2c(ccc3ccccc32)oc1=O	-74.1	-0.4	-0.2	70.7	-7.8	nt
CCOC(=O)Nc1ccc2c(c1)N(C(=O)CN)c1ccccc1CC2	0.3	0.3	-0.2	12.2	-3.9	nt
O=C(Nc1nnc(C2CC2)o1)c1ccc(S(=O)(=O)N2CCCCC2)cc1	50.7*	1.5	-0.2	68.5	-2.1	-38.5%
O=c1[nH]c(-c2ccccn2)nc2ccccc12	64.2*	-2.5	0.1	33.3	-33.3	-13.1%
Cc1ccc(NC(=O)CSc2n[nH]c(-c3ccccn3)n2)cc1	69.5*	-0.8	0.2	13.6	-7.0	9.15µM*
Cc1cc(C)c2c(C)c(C(=O)NCc3ccncc3)oc2c1	-6.3	-0.5	0.5	28.4	9.0	nt
O=C(c1ccc(C(F)(F)F)n(Cc2ccc(Cl)cc2)c1=O)N1CCOCC1	5.6	-0.5	0.0	16.3	-5.9	nt
C#CCOc1ccc(OC)cc1C(c1c(C)[nH][nH]c1=O)c1c(C)[nH][nH]c1=O	36.6*	-0.9	0.1	9.0	-11.3	1.9%
COc1ccc(N2CCN(C(=O)CN(c3ccc(OC)cc3)S(=O)(=O)c3ccccc3)CC2)cc1	2.5	0.3	-0.1	9.5	-0.4	nt
CN1CCN(C(=O)c2cc(-c3ccccc3)on2)CC1	-4.0	-0.7	0.3	-17.2	5.3	2.6%[38 µM]
CN1CCC(n2[nH]c(-c3ccccc3)c(Cc3ccccc3)c2=O)CC1	+	nt	0.7	nt	nt	-7.2%
O=C(Nc1nc(-c2ccccn2)cs1)C1CCCC1	58.5*	0.4	0.5	67.9	-1.7	-15.5%
COc1ccc(NC(=O)N(C)C[C@@H]2Oc3ccc(NC(=O)Nc4ccc(C(F)(F)F)cc4)cc3CC(=O)N([C@H](C)CO)C[C@H]2C)cc1	4.2	nt	nt	nt	nt	nt
CCC(=O)N(c1nnc(SC(C)C(=O)Nc2ccc(N3CCOCC3)cc2)s1)C1CC1 (stereo not given)	nt	nt	-0.2	nt	nt	nt
SMILES	ARNT TACC3 PPI	A1 inh	aDG glyco up	AI-2 QS mod	Mot1-301 SUMO	ARNT Alpha ctr	others
O=C(Nc1ccc2nc(-c3ccccn3)[nH]c2c1)C1CCCCC1	59.5*	-1.5	0.0	20.8	i	-7.4%
O=C(COC(=O)c1ccc([N+](=O)[O-])o1)NCc1ccccc1	19.8*	-0.5	-0.1	nt	-2.9	-7.7%
COc1ccc(C(=O)Cc2nnc(C)s2)c(OC)c1	77.2*	0.1	0.2	7.1	-9.3	-5.2%
CC1(C)CC(=O)C=C(Nc2ccccc2N)C1	50.6*	0.2	0.0	23.0	9.8	6.5%
Cc1ccc2c(c1)C(=O)N1[C@H]3c4ccccc4OC[C@@H]3[C@H](c3ccccc3)[C@]1(C)C(=O)N2	2.3	-0.1	-0.1	nt	+	nt	Mot1 SUMO dose=-0.3
c1ccc(-c2nc(N3CCOCC3)c3ccccc3n2)nc1	nt	0.2	7.0*	9.4	480.5*	nt	Mot1 SUMO dose=-1.0;aDG conf=2.8
O=c1cc(-c2ccc(O)cc2)oc2c(O)c(O)c(O)c(O)c12	53.0*	1.2	-0.1	nt	-11.2	-35.4%
COc1ccc2nc(SCC(=O)N(C)CC(=O)Nc3ccc(F)cc3)[nH]c2c1	-0.1	-2.3	0.2	nt	558.4*	nt	Mot1 SUMO dose=0.1
Clc1ccc(-c2noc(CCCOc3ccccc3)n2)cc1	-7.6	-0.9	-0.3	18.0	-13.8	nt
Cc1onc(C(=O)N2CCN(Cc3ccccc3)CC2)c1[N+](=O)[O-]	-2.7	-0.6	0.2	?	105.8	nt
O=C(/C=C/c1ccc(Cl)cc1)NCc1cccs1	-1.0	0.2	0.3	-71.1	66.2	nt
COCCNC(=O)c1ccc2snnc2c1	nt	0.3	-0.3	-5.3	113.7	nt
N#CC(=C1Nc2ccccc2N1)S(=O)(=O)c1ccccc1	-0.7	0.4	-0.3	18.4	-6.3	nt
O=C(CSC1=NNC(c2ccccn2)S1)Nc1ccccc1 (stereo not given)	58.2*	-0.3	0.2	30.8	-16.7	6.36µM*
